# “And” between values parts separate entries of the source, which are not always exact repeats. Equal values may be shown once. Inconclusive results are not listed. The source made the active and inactive calls. Unless noted, the call rests on the fitted dose curve; in most records, active means well fitted curve in the direction sought with a large enough effect; inconclusive means small, poorly fitted or top-dose-only effect, or another doubt; inactive means no such curve, though single readings can be large; an effect the other way counts as inactive or inconclusive.
# Legend:
# [1] = NCATS anti-infectives library activity on HEK293 viability as a counter-qHTS vs the C. elegans viability qHTS (AID 1745854); further: on the % scale 0 is the no-effect control and ±100 the full control effect
# How it was run: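 CellTiter-Glo luminescence, read on a CCD imager, scored viability of HEK293 cells after 24 hr compound exposure at 37C. Library tested in several concentrations, 1:5 steps, up to 41.7 uM; digitonin served as control.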
# [2] = NCATS anti-infectives library activity on the primary C. elegans qHTS viability assay (AID 1745855; calls by dose curve; further: potency means the concentration at half of the fitted maximal effect)
# How it was run: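 Titration-based screen in worms: eggs hatched overnight in M9, L1 larvae fed TOP10 capsules in S medium with compound, incubated 21 °C for 7 days; fluorescent objects gated by size and intensity at days 0, 3 and 7.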
# [3] = Primary qHTS for inhibitors of nuclear receptor binding SET domain protein 2 (NSD2) in an RCH-ACV wild type WT cells (2C) (AID 1645877); further: nearly all actives have a fitted effect of over 70% in size; further: potency means the concentration at half of the fitted maximal effect
# [4] = target: Catechol O-methyltransferase (Homo sapiens) (UniProt P21964); assay: Confirmatory Screen for Target Class Profiling of Small Molecule Inhibitors of Methyltransferases (AID 1745852; calls by dose curve; on activity change, negative = inhibition: on the % scale 0 is the no-effect control and ±100 the full control effect); conditions: MTase-Glo luminescence, SAH detection, recombinant enzyme; measured here: COMT max response; stronger effect = lower value
# [5] = target: Guanidinoacetate N-methyltransferase (Homo sapiens) (UniProt Q14353); assay: as above; conditions: activity change, negative = inhibition: at 57.3 µM (top of the series) unless noted
# [6] = target: Nicotinamide N-methyltransferase (Homo sapiens) (UniProt P40261); assay: as above; conditions: MTase-Glo luminescence, SAH detection, recombinant enzyme; measured here: NNMT max response; stronger effect = lower value
# [7] = target: Phenylethanolamine N-methyltransferase (Homo sapiens) (UniProt P11086); assay: as above; conditions: MTase-Glo luminescence, SAH detection, recombinant enzyme; measured here: PNMT max response; stronger effect = lower value
# [8] = Viability counterscreen for antagonist of constitutive androstane receptor (CAR) against the NCATS DSHEA and TCM libraries (AID 1794837);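 further: compound exposure lasted 24 h before viability reading; 0% is about no effect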
# How it was run: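 Viability was measured by CellTiter-Fluor fluorescence (405/540 nm, 1 hr) in HepG2-CYP2B6-hCAR cells. Cells were co-treated 24 hr with 48 uM CITCO (final), antagonist mode, and test substances.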
# [9] = Viability counterscreen for agonist of constitutive androstane receptor (CAR) against the NCATS DSHEA and TCM libraries (AID 1794838);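 further: cells exposed to compound for 24 h; 0% is about no effect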
# How it was run: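 Cell viability, from CellTiter-Fluor fluorescence (405/540 nm), was scored after a 24 h, 37C exposure of HepG2 cells carrying CYP2B6 reporter and hCAR to test substances in presence of 0.75 uM PK11195.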
# [10] = target: Nuclear receptor subfamily 1 group I member 3 (Homo sapiens) (UniProt Q14994); assay: Primary qHTS for agonist of constitutive androstane receptor (CAR) against the NCATS DSHEA and TCM libraries (AID 1794839);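 further: HepG2 cells expressing human CAR with a CYP2B6 reporter plus PK11195 antagonist; luciferase reporter luminescence read with ONE-Glo; 0% is about no effect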
# How it was run: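 Agonist mode in presence of hCAR antagonist PK11195 (0.75 µM final): test substances, 24 h, 37 °C, on HepG2-CYP2B6-hCAR cells. Same-well readouts: fluorescence viability, then ONE-Glo luminescence; CITCO as reference agonist.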
# Chain of Catechol O-methyltransferase (Homo sapiens) (P21964 whole entry, looked up): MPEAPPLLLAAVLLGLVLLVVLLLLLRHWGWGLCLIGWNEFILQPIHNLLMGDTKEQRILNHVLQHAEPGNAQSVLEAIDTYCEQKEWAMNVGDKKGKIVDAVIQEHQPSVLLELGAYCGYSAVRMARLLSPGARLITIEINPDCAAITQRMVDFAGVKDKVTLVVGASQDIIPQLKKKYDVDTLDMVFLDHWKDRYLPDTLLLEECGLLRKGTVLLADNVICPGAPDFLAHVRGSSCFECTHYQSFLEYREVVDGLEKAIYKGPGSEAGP
# Chain of Phenylethanolamine N-methyltransferase (Homo sapiens) (P11086 whole entry, looked up): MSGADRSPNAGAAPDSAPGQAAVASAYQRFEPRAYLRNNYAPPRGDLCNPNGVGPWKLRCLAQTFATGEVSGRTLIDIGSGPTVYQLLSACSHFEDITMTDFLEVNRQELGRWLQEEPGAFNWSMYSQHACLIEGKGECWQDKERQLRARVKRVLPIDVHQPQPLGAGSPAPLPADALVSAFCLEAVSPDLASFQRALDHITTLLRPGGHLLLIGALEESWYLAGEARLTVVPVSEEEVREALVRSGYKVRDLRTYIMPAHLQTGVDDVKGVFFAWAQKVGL
# Chain of Nicotinamide N-methyltransferase (Homo sapiens) (P40261 whole entry, looked up): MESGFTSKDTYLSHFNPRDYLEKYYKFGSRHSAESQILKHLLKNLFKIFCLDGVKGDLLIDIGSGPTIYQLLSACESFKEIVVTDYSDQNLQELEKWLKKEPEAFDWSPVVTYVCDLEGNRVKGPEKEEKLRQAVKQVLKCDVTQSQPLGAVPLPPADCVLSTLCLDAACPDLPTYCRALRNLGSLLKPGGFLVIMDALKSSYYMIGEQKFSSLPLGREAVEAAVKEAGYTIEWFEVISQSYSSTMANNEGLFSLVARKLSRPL
# Chain of Nuclear receptor subfamily 1 group I member 3 (Homo sapiens) (Q14994 whole entry, looked up): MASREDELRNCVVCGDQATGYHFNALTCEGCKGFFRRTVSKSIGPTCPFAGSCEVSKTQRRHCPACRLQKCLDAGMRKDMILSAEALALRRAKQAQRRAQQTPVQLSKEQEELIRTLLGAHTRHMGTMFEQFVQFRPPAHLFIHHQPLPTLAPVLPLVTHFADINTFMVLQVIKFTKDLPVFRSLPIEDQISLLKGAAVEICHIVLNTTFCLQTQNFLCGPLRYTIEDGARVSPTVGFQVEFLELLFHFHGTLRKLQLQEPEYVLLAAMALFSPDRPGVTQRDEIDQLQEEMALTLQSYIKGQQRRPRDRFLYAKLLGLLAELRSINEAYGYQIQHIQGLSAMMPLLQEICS
smiles,measurement,setting,value
COC(=O)[C@@]1(c2ccc(C)cc2)C[C@H]1CN1CCC(O)(c2ccccc2)CC1,Potency,[1],inactive
same,Potency,[2],inactive
CN[C@H](CC(C)C)C(=O)N[C@H]1C(=O)N[C@@H](CC(N)=O)C(=O)N[C@H]2C(=O)N[C@H]3C(=O)N[C@H](C(=O)N[C@H](C(=O)O)c4cc(O)cc(O)c4-c4cc3ccc4O)[C@H](O[C@H]3C[C@](C)(N)[C@@H](O)[C@H](C)O3)c3ccc(c(Cl)c3)Oc3cc2cc(c3O[C@@H]2O[C@H](CO)[C@@H](O)[C@H](O)[C@H]2O[C@H]2C[C@](C)(NCc3ccc(-c4ccc(Cl)cc4)cc3)[C@@H](O)[C@H](C)O2)Oc2ccc(cc2Cl)[C@H]1O,Potency,[3],inactive
same,Potency,[1],inactive
C=C(F)c1sc(CNCCCNc2cc(=O)c3ccccc3[nH]2)c(C)c1Br,activity,[4],-1.13%
same,"activity change, negative = inhibition",[5],-1.39%
same,activity,[6],-33.7%
same,activity,[7],-2.47%
CNS(=O)(=O)CC1CCC(N(C)c2ncnc3[nH]ccc23)CC1 (stereo unspecified),activity,[4],-6.68%
same,"activity change, negative = inhibition",[5],-4.35%
same,activity,[6],-58.2%
same,activity,[7],-84.3%
c1cc(OCCCN2CCCCC2)ccc1CN1CCCCC1,activity,[4],-4.16%
same,"activity change, negative = inhibition",[5],-2.14%
same,activity,[6],-0.228%
same,activity,[7],-0.509%
CCOCc1nc2c(N)nc3ccccc3c2n1CC(C)(C)O,Potency,[1],inactive
Nc1ncnc2c([C@@H]3N[C@H](CO)[C@@H](O)[C@H]3O)c[nH]c12,Potency,[1],inactive
C=C1C(=O)OC2CC3(C)C(CC12)C(C)=CC(O)C3OC(C)=O (stereo unspecified),activity,[4],-65.4%
same,"activity change, negative = inhibition",[5],0%
same,activity,[6],1.24%
same,activity,[7],-2.5%
CC(C)c1nc(-c2ccc(NC(=O)Nc3cccc(C(F)(F)F)c3)c3ccccc23)c2c(N)nccn12,activity,[4],-5.14%
same,"activity change, negative = inhibition",[5],-2.79%
same,activity,[6],-2.22%
same,activity,[7],-6.27%
COc1ccc(C2(O)CCC(N3CC[C@@H](NC(=O)CNC(=O)c4cccc(C(F)(F)F)c4)C3)CC2)cn1 (stereo partly specified),activity,[4],-5.05%
same,"activity change, negative = inhibition",[5],-4.96%
same,activity,[6],0.219%
same,activity,[7],0.417%
CS(=O)(=O)c1ccc(-c2nnc(/C=C/c3nnc(-c4ccc(C#N)cc4)o3)n2-c2ccccc2Cl)nc1,Potency,[3],inactive
same,Potency,[1],inactive
COc1ccc(C(=O)C2CCN(CC(=O)N(Cc3nc4c(c(=O)[nH]3)COCC4)CC3CC3)CC2)cc1,Potency,[3],inactive
same,Potency,[1],inactive
CCNCc1nc2c(N)nc3ccccc3c2n1CC(C)(C)O,Potency,[1],inactive
O=C(/C=C/c1cccc(S(=O)(=O)Nc2ccccc2)c1)NO,Potency,[3],252 nM (active) and 332 nM (active)
same,Potency,[1],inactive
N#C[C@@H]1CCCN1C(=O)CNC12CC3CC(CC(O)(C3)C1)C2,Potency,[1],inactive
COc1cc(OC)cc(C(=O)Nc2ccc(Cl)c(-c3nc4ccc(N(C)C)cc4[nH]3)c2)c1,activity,[4],-4.1%
same,"activity change, negative = inhibition",[5],-3.69%
same,activity,[6],-8.83%
same,activity,[7],-5.51%
CC1=CC(=O)CC(C)(C)C1CCC(C)O[C@@H]1O[C@H](CO[C@@H]2OC[C@@H](O)[C@H](O)[C@H]2O)[C@@H](O)[C@H](O)[C@H]1O (stereo partly specified),activity,[4],-54.5%
same,"activity change, negative = inhibition",[5],0% [at 29.8 µM]
same,activity,[6],0.168%
same,activity,[7],0.0687%
COc1cc(C(=O)OC[C@H]2O[C@@H](Oc3ccccc3/C=C/C(=O)O)[C@H](O)[C@@H](O)[C@@H]2O)cc(OC)c1OC,activity,[4],-77.7%
same,"activity change, negative = inhibition",[5],-3.16% [at 29.8 µM]
same,activity,[6],-2.69%
same,activity,[7],-3.5%
O=C(N/N=C/c1ccc(O)c(O)c1)c1cc2ccccc2cc1O,Potency,[3],5.41 µM (active)
same,Potency,[1],inactive
same,Potency,[2],20.5 µM (active)
C[C@@]12CC[C@@H]3[C@@](CC[C@H]4[C@@]3(C)CCC[C@@]4(C)C(=O)O)(CC1=O)C2,outcome,[8],inactive
same,outcome,[9],inactive
same,outcome,[10],inactive

# — PubChem BioAssay (NCATS)
